A-T KAP1 phos = potential ataxia-telangiectasia treatments restoring KAP-1 phosphorylation. F2112 A-T fibroblasts, KAP-1 phosphorylation AlphaLISA; neocarzinostatin DNA damage 30 min before lysis. Potency, µM (series often up to 57.5 µM), for the others: at the highest dose activation, actives largely listed as activators. actives 0.19% (n = 320,000). AID 485349; further: potency means the concentration at half of the fitted maximal effect; % of control where 0% means no effect; nearly all actives have a fitted effect of over 45% in size
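hTERT-immortalized A-T patient fibroblasts (F2112), 500 cells/well in OPTI-MEM, 1% FBS, got compounds for 60 min, then NCS for 30 min at 37C. Lysates were then assayed for phospho-KAP-1 by AlphaLISA (anti-pKAP1 donor, anti-KAP1 acceptor beads), 6 hr at 25C.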
KCNH2 WT inh = KCNH2 (human, wildtype) channel inhibition; activity change, % at 1.84 µM; Q12809; U2OS, BacMam KCNH2, thallium flux FluxOr; hits give low values; AID 720551; actives 0.37% (n = 340,000);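 active means maximum activity change below -70%; inconclusive means maximum activity change between -70% and -50%; inactive means maximum activity change above -50%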; further: on the % scale 0 is the no-effect control and ±100 the full control effect
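U2OS cells transduced with wild-type KCNH2 virus are loaded with FluxOr dye for 45 min, and thallium flux is measured in kinetic reads before and after stimulation buffer. Rate constants are normalized to DMSO controls.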
KCNH2 3.1 inh = inhibitors of human KCNH2 3.1 potassium channel isoform. actives 0.95% (n = 340,000). activity change, % (tested at about 1.8 µM). U2OS KCNH2 3.1, thallium flux FluxOr; hits give low values;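 active means maximum activity change below -70%; inconclusive means maximum activity change from -70% to -50%; inactive means maximum activity change above -50%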;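 further: thallium influx rate constant from kinetic fluorescence after stimulation buffer; on the % scale 0 is the no-effect control and ±100 the full control effect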
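Steps: virus added to U2OS suspension (4 h, RT, dark); medium with 10% FBS added, cells plated, 37 C overnight; FluxOr/Red40 loading buffer 45 min RT; stimulation buffer, 2 min kinetic read; rate constant normalized.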
ALOX12 inh = blocks human arachidonate 12S-lipoxygenase. P18054. purified 12hLO, xylenol orange hydroperoxide absorbance. Potency, µM (top dose mostly 108 µM), inactives show top-dose activity change, negative = inhibition, hits mostly inhibitors. actives 1.1% (n = 580,000); further: potency means the concentration at half of the fitted maximal effect; on the % scale 0 is the no-effect control and ±100 the full control effect
Target sequence (P18054 whole entry, looked up): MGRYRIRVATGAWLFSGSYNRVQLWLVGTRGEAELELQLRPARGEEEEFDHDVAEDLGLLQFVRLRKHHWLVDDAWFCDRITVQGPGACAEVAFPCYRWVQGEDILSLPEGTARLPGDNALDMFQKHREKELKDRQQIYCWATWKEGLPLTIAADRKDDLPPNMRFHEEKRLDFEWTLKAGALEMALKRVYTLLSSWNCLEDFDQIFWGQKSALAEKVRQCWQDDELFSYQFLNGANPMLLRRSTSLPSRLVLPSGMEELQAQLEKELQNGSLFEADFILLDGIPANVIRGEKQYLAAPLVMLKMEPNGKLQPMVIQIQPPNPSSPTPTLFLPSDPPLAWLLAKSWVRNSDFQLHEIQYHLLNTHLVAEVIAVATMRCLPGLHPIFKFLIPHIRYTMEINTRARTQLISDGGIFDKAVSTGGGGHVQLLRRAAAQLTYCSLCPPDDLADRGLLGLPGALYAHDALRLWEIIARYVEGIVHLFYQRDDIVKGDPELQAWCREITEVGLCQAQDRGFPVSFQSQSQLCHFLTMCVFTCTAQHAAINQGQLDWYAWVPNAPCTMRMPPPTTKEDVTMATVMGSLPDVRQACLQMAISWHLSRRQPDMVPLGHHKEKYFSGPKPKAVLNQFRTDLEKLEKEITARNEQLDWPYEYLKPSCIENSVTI
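Purified human 12hLO (150 nM final) in 25 mM Hepes, 0.01% Triton X-100, pH 7.0 was preincubated 15 min at room temperature with compound. Then 40 uM arachidonic acid was added, 30 min. Hydroperoxide was read by Fe-XO absorbance ratio 573/405 nm.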
The depositor's hits bear a star; ! = repeats disagree; [ ] = another dose, or the depositor's remark. An excerpt weighted towards active compounds, which were near 1.8% of everything screened. Unless noted, the call rests on the fitted dose curve; in most records, active means well fitted curve in the direction sought with a large enough effect; inconclusive means small, poorly fitted or top-dose-only effect, or another doubt; inactive means no such curve, though single readings can be large; an effect the other way counts as inactive or inconclusive.

What do the screens show for `Cc1nc(NS(=O)(=O)c2ccccc2)sc1NC(=O)Nc1ccc(Cl)cc1`?
A-T KAP1 phos: -1%; KCNH2 WT inh: -1; KCNH2 3.1 inh: -11; ALOX12 inh: 40µM*

Results for O=C(Nc1ccc2c(c1)CN(Cc1ccccc1F)C(=O)CO2)c1ccccc1F ?
ALOX12 inh: 14%

How did Cc1ccc(N=CC=C2OC(C)(C)C(C)(C)O2)cc1 do in these assays?
A-T KAP1 phos: 11%; KCNH2 WT inh: 0; KCNH2 3.1 inh: 6; ALOX12 inh: 35µM*

Results for CCn1cnc2c1c(=O)n(CC(=O)NC1CCS(=O)(=O)C1)c(=O)n2Cc1ccccc1 (stereo unspecified) ?
ALOX12 inh: -4%

What do the screens show for `Oc1ccc(-c2nc(=S)[nH][nH]2)cc1`?
KCNH2 WT inh: 11; KCNH2 3.1 inh: 1; ALOX12 inh: inconclusive

How did COCCN=C1Sc2nc3c(C)cccc3cc2CN1Cc1ccco1 do in these assays?
A-T KAP1 phos: -4%; KCNH2 WT inh: -16; KCNH2 3.1 inh: 9; ALOX12 inh: 32µM*

Results for COc1cccc(NC(=O)c2cc3ccccc3oc2=O)c1 ?
A-T KAP1 phos: 15%; KCNH2 WT inh: -76*; KCNH2 3.1 inh: -12; ALOX12 inh: 11%

What do the screens show for `O=C(OCc1cn([C@H]2C[C@H](c3ccc(Cl)cc3)N(C(=O)C3CCCCC3)C[C@@H]2O)nn1)c1ccccc1`?
KCNH2 WT inh: -37; KCNH2 3.1 inh: -82*; ALOX12 inh: -10%

How did Cc1cc(C)c2nc(SCC(=O)NCCC3=CCCCC3)cc(C)c2c1 do in these assays?
A-T KAP1 phos: 3%; KCNH2 WT inh: -4; KCNH2 3.1 inh: 3; ALOX12 inh: 16µM*

Results for Cc1cccc(CN2CCCC(C(=O)Nc3ccccc3Oc3cccnc3)C2)c1 (stereo unspecified) ?
A-T KAP1 phos: 4%; KCNH2 WT inh: 32; KCNH2 3.1 inh: 6; ALOX12 inh: 6%

What do the screens show for `Cc1ccc(C(=O)N/C(=C\c2cn(C)c3ccccc23)C(=O)NCCCn2ccnc2)cc1`?
A-T KAP1 phos: 8%; KCNH2 WT inh: 41; KCNH2 3.1 inh: 9; ALOX12 inh: 2%

How did CCc1ccc(C(=O)Nc2ccc(OC)c(S(=O)(=O)N3CCOCC3)c2)cc1 do in these assays?
A-T KAP1 phos: 1%; KCNH2 WT inh: 11; KCNH2 3.1 inh: 11; ALOX12 inh: 6%

Results for S=c1[nH]c2ccccc2n1CCOc1ccccc1 ?
A-T KAP1 phos: 4%; KCNH2 WT inh: -6; KCNH2 3.1 inh: 2; ALOX12 inh: 40µM*

What do the screens show for `Cc1ccc(Nc2nc(N)c([N+](=O)[O-])c(N3CCOCC3)n2)cc1C`?
A-T KAP1 phos: -7%; KCNH2 WT inh: 13; KCNH2 3.1 inh: 8; ALOX12 inh: -7%

What do the screens show for `Cc1noc2c(N3CCOCC3)cc(-c3ccc(F)cc3)nc12`?
ALOX12 inh: 16%[176 µM]

Results for CSc1ccc(CCNC(=O)C2CCCN(c3nn4cc(-c5ccc(F)cc5)nc4s3)C2)cc1 (stereo unspecified) ?
ALOX12 inh: 5%

Results for Cc1ccc(OCCn2cc(/C=N/NC(=O)c3ccncc3)c3ccccc32)cc1 ?
A-T KAP1 phos: 5%; KCNH2 WT inh: -187*; KCNH2 3.1 inh: -5; ALOX12 inh: 3%

What do the screens show for `O=C(O)C[C@@H]1CCN(C(=O)c2cccs2)C[C@@H]1CCN1CCN(c2ccccn2)CC1`?
ALOX12 inh: 9%

How did CONC(=O)c1ccc(C(F)(F)F)nc1C do in these assays?
ALOX12 inh: 1%

How did COc1cccc(-c2nnc(NC(=O)C3CCCCC3)o2)c1 do in these assays?
A-T KAP1 phos: 0%; KCNH2 WT inh: -20; KCNH2 3.1 inh: -84*; ALOX12 inh: 13%

What do the screens show for `CCC(=O)N1CCC2(CC1)CN(c1ccccc1)C2=O`?
ALOX12 inh: 8%

How did Cc1ccc(C)c(N2CCN(C(=S)Nc3ccc4nc(N5CCOCC5)cc(C)c4c3)CC2)c1 do in these assays?
A-T KAP1 phos: -2%; KCNH2 WT inh: -77*; KCNH2 3.1 inh: -85*; ALOX12 inh: -9%

Results for COc1ccc(-c2noc(CCC(=O)NCCc3ccccc3)n2)cc1 ?
A-T KAP1 phos: 25%; KCNH2 WT inh: 5; KCNH2 3.1 inh: 5; ALOX12 inh: -14%

How did Cc1ccc(-c2noc([C@@H]3C[C@@H](O)CN3C3CCCCC3)n2)cc1F do in these assays?
ALOX12 inh: 11%[176 µM]

How did Cc1nc2nc(NCc3ccc(Cl)cc3)[nH]n2c(=O)c1CCC(=O)Nc1cccc2ccccc12 do in these assays?
ALOX12 inh: -4%

What do the screens show for `C/C(=N/Nc1ccc(Cl)cc1)c1ccc(Br)s1`?
ALOX12 inh: 11µM*

How did CCc1ccc(C(=O)NNc2ccc(C)c(Cl)c2)cc1 do in these assays?
A-T KAP1 phos: -5%; KCNH2 WT inh: 2; KCNH2 3.1 inh: 7; ALOX12 inh: 16µM*

What do the screens show for `CCN(CC)CCCN(C(=O)c1cccs1)c1nc(-c2ccc(OC)cc2)cs1`?
A-T KAP1 phos: 1%; KCNH2 WT inh: 27; KCNH2 3.1 inh: inconclusive

What do the screens show for `CCN(CC)CCCNC(=O)c1cc(-c2ccc(OC)cc2)nc2ccccc12`?
ALOX12 inh: 6.3µM*

What do the screens show for `CN(C)CCNC(=O)c1cc2c(s1)-c1ccc(Cl)cc1SC2`?
A-T KAP1 phos: 3%; KCNH2 WT inh: -113*; KCNH2 3.1 inh: -81*; ALOX12 inh: inconclusive

Results for CCC(=O)N(CCC(Cc1ccccc1)c1ccc2c(c1)OCO2)Cc1ccccc1F (stereo unspecified) ?
A-T KAP1 phos: 8%; KCNH2 WT inh: 2; KCNH2 3.1 inh: -79*; ALOX12 inh: -2%

How did C[C@H]1COC(=O)[C@H](NC(=O)OCC2c3ccccc3-c3ccccc32)C/C=C\C[C@H](CC(=O)N(CCO)Cc2ccccc2)C(=O)N1 do in these assays?
A-T KAP1 phos: 9%; KCNH2 WT inh: 0; KCNH2 3.1 inh: -5; ALOX12 inh: 40µM*

How did CSc1ccc(/C=N/Nc2ccc(F)cc2)cc1 do in these assays?
ALOX12 inh: 1.3µM*

Results for O=S(=O)(NCc1ccccc1)c1ccc(-c2cnc(C3CC3)o2)cc1 ?
A-T KAP1 phos: -16%; KCNH2 WT inh: -19; KCNH2 3.1 inh: 6; ALOX12 inh: -12%

How did O=C(Nc1ccccc1N1CCN(C(=O)c2ccccc2)CC1)c1cccc(Cl)c1 do in these assays?
A-T KAP1 phos: -23%; KCNH2 WT inh: 6; KCNH2 3.1 inh: -29; ALOX12 inh: -1%

Results for COc1ccc(Cc2nnc(NCCO)[nH]c2=O)cc1OC ?
A-T KAP1 phos: -17%; KCNH2 WT inh: -118*; KCNH2 3.1 inh: 9; ALOX12 inh: -4%

What do the screens show for `CCCn1cc(-c2ccncc2)cc1C(=O)N1CCCCC1`?
ALOX12 inh: 36%

Results for O=C(O)COn1c(-c2ccccc2)nc2ccc(Cl)cc21 ?
A-T KAP1 phos: 0%; KCNH2 WT inh: inactive; KCNH2 3.1 inh: 14; ALOX12 inh: 0%

What do the screens show for `Cc1ccc(C(=O)N2CCC(N3CCCNC3=O)CC2)cc1`?
ALOX12 inh: 19%[176 µM]

How did COc1cccc(-c2cnc3c(NC=O)cc(-c4ccc(OC)cc4OC)cn23)c1 do in these assays?
ALOX12 inh: -1%

Results for O=C(O)c1ccccc1N/N=C/c1cc(Br)cc(Br)c1O ?
A-T KAP1 phos: 3%; KCNH2 WT inh: -1; KCNH2 3.1 inh: -6; ALOX12 inh: 45µM*

What do the screens show for `CCOC(=O)c1nn(-c2ccc(F)cc2)cc1O`?
A-T KAP1 phos: 1%; KCNH2 WT inh: 4; KCNH2 3.1 inh: -7; ALOX12 inh: 2%

Results for Cn1c(C(=O)N2CCN(c3ccc([N+](=O)[O-])cc3)CC2)cc2c(=O)[nH]c3ccccc3c21 ?
A-T KAP1 phos: 21%; KCNH2 WT inh: -71*; KCNH2 3.1 inh: -96*; ALOX12 inh: -15%
